Most compounds without a hit are left out; they make up all but 7% or so of the library.
PI5P4K alpha inh: PI5P4K alpha (human) kinase inhibition; max response, %; PI5P4Kalpha enzyme, ADP-Glo luminescence, 60 min; stronger effect = lower value; 1.2% of 330,000 active; active = max response of -50% or lower; inconclusive = between -30% and -50%; inactive = -30% or higher; also: value at the top dose of about 77 µM; % is scaled to controls: 0 for no effect and ±100 for the full control effect
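Compounds were pin-transferred onto PI5P4Kalpha and substrate in HEPES pH 7.4 buffer with EGTA, CHAPS and 5% DMSO. ATP (5 microM final) started the reaction, which ran 60 minutes at room temperature before ADP-Glo detection.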
GCN5L2 inh: GCN5L2 (KAT2A) acetyltransferase inhibition | GCN5L2 HAT assay, ThioGlo1 CoA-SH fluorescence | Potency, µM (titrated, usually from 58.9 µM), for the others: at the top dose activity change, negative = inhibition, most hits filed as inhibitors | 0.21% of 390,000 active; also: potency is read from the fitted curve at half-maximal effect; % is scaled to controls: 0 for no effect and ±100 for the full control effect
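Enzyme at 20nM final was mixed with library compounds for 15 min at room temperature. Peptide H3(1-25) at 75uM, acetyl-CoA at 70uM and ThioGlo1 at 50uM were then added. Plates were read immediately and after 20 min (Ex340nm/Em540nm).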
HP1b binding inh: blocks HP1-beta chromodomain binding to methylated histone tails. P83916. 0.56% of 390,000 active. Potency, µM (highest dose often 114 µM), for inactives: at the highest dose activity change, negative = inhibition, hits mostly inhibitors. AlphaScreen HP1-beta / biotin-H3K9me3 peptide binding; also: potency is read from the fitted curve at half-maximal effect; nearly all actives have a fitted effect of over 70% in size
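Compound inhibition of the preformed complex between 50 nM HP1-beta and 50 nM biotinylated H3K9me3 peptide was read by AlphaScreen. Buffer was PBS pH 7.4 with 0.01% Tween-20. Incubations ran 30 min at room temperature, with 10 ug/mL donor/acceptor beads.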
BAZ2B block: inhibitors of human BAZ2B bromodomain; AlphaScreen BAZ2B-H3K14Ac peptide displacement; Potency, µM (titrated, usually from 114 µM), inactives show at the highest dose activity change, negative = inhibition, actives largely listed as inhibitors; 4.4% of 360,000 active; AID 504333; also: potency is read from the fitted curve at half-maximal effect; % is scaled to controls: 0 for no effect and ±100 for the full control effect; nearly all actives have a fitted effect of over 60% in size
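In this displacement format the biotinylated H3(5-23) peptide acetylated at Lys14 serves as ligand at 50 nM, with BAZ2B at 50 nM in PBS pH 7.4 containing 0.01% Tween-20. Donor and acceptor beads are 10 ug/mL final.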
PLK1 PBD inh: inhibitors of human PLK1 polo-box domain binding; P53350; Potency, µM, for the others: max response, negative = inhibition, hits mostly inhibitors; Plk1 PBD binding of FITC phosphopeptide, fluorescence polarization; 2.8% of 360,000 active; also: potency is read from the fitted curve at half-maximal effect; series mostly up to about 57 µM; % is scaled to controls: 0 for no effect and ±100 for the full control effect; nearly all actives have a fitted effect of over 65% in size
JMJD2A Tudor: inhibitors of human JMJD2A Tudor domain; Potency, µM (doses to about 114 µM), for inactives: at the highest dose activity change, negative = inhibition, most hits filed as inhibitors; AID 504339; 4.4% of 390,000 active; O75164; AlphaScreen JMJD2A-Tudor / H3K4me3 peptide binding; also: potency is read from the fitted curve at half-maximal effect; % is scaled to controls: 0 for no effect and ±100 for the full control effect; nearly all actives have a fitted effect of over 50% in size
* hit, by the source's call; ? = inconclusive; nt = not tested or not shown; [ ] = remark or other dose. Unless noted, calls follow the shape of the dose curve; as a rule, active = well fitted curve in the direction sought with a large enough effect; inconclusive = small, poorly fitted or top-dose-only effect, or another doubt; inactive = no such curve, though single readings can be large; an effect the other way counts as inactive or inconclusive.

SMILES | PI5P4K alpha inh | GCN5L2 inh | HP1b binding inh | BAZ2B block | PLK1 PBD inh | JMJD2A Tudor
CCOC(=O)C1C(=O)N(C(=O)c2cncc(Br)c2)CC1c1ccccc1 (stereo unspecified) | ? | 0% | ? | -1% | 3µM* | ?
S=c1[nH]nc(Cn2cnc3ccccc32)n1-c1ccccc1Cl | -3 | -15% | 41% | 20% | 0% | 50µM*
COc1ccc(-c2csc(Nc3ccc(S(=O)(=O)Nc4cc(OC)nc(OC)n4)cc3)n2)cc1 | -18 | -17% | ? | 45µM* | 24µM* | ?
Cc1cc(C)c(NC(=O)C2CCN(S(=O)(=O)c3c(C)noc3/C=C/c3ccccc3F)CC2)c(C)c1 | nt | -2% | 20%[57 µM] | -1% | nt | -12%
Cc1ccc(S(=O)(=O)Nc2cc(C)c(O)c(S(=O)(=O)c3ccc(C)cc3)c2)cc1 | -1 | ? | 13% | -13% | 1% | -33%
N#C/C(=C/c1ccc(OCc2ccc(C(=O)O)cc2)c(Br)c1)c1cccc(F)c1 | -26 | ? | 5% | ? | ? | 56µM*
COc1ccc(NC(=O)COc2ccc(N(C)S(=O)(=O)c3ccc(Cl)cc3)cc2)cc1OC | -4 | -12% | 12% | 2% | -7% | -21%
CCCCn1cnc2c1c(=O)[nH]c(=O)n2CCCC | 6 | -11% | -18% | -2% | 12µM* | -8%[11.4 µM]
Cc1c(-c2ccc(Br)cc2)[n+](=O)c2c(n1[O-])CCCCC2 | -9 | -4% | 6% | -2% | -11% | -10%
Fc1ccc(Nc2c(-c3c[nH]c4ccccc34)nc3ccccn23)cc1 | nt | -18% | ? | ? | nt | 35µM*
COc1ccccc1OCc1nnc(-c2ccccc2)o1 | nt | 2% | 34% | 10% | nt | -2%
O=C(O)c1cccc(S(=O)(=O)NNc2ccccc2C(F)(F)F)c1 | ? | -29% | -16% | 50µM* | -24% | 7.9µM*
O=C1[C@@H]2Cc3c([nH]c4ccccc34)C(c3cccc(Br)c3)N2C(=O)CN1C1CCN(Cc2ccccc2)CC1 (stereo partly specified) | -3 | -14% | -29% | -32% | -4% | ?
COc1cccc2c1C(=O)c1c(O)c3c(c(O)c1C2=O)C[C@](O)(C(C)=O)C[C@H]3O[C@@H]1C[C@@H](N)[C@@H](O)[C@@H](C)O1 | -2 | -2% | -11% | 45µM* | ? | ?
c1ccc(-c2nnc(SCc3nnc(-c4cccs4)o3)o2)cc1 | -9 | -3% | 26% | 50µM* | -12% | -12%
N#CCCN(Cc1cccnc1)CN1C(=O)c2ccccc2C1=O | 3 | nt | nt | nt | -13% | nt
Cc1cc(-c2nnc(SCC(=O)Nc3nccs3)o2)no1 | -21 | -26% | 24% | 20µM* | -14% | 40µM*
COc1ccc(NS(=O)(=O)c2cc(NC(=O)c3ccccn3)ccc2OC)cc1Br | -2 | -11% | 29% | nt | 4% | -19%
CCOc1ccc(NC(=O)N(Cc2ccc(C)cc2)Cc2ccccn2)cc1 | -2 | -3% | 52% | 4% | -4% | 0%
O=C(CSc1nnc(-c2ccco2)n1-c1ccccc1)N1CCN(C(=O)c2ccco2)CC1 | -25 | 0% | -14% | -3% | 9.5µM* | -31%[11.4 µM]
COc1ccc(-c2nnc(SCC(=O)Nc3c(C)cccc3C)nc2-c2ccc(OC)cc2)cc1 | nt | -1% | -1% | -14% | nt | -36%
COc1ccc(CN/C(C)=C(/C#N)C(N)=O)cc1OC | -7 | 0% | ? | -2% | 27µM* | -31%[57.1 µM]
COc1cc(-c2ccc3ncnc(NCc4ccc(C)o4)c3c2)cc(OC)c1OC | nt | nt | nt | nt | nt | 50µM*
CC(C)NC(=O)CN1C(=O)CSc2ccc(S(=O)(=O)N3CCCC3)cc21 | -3 | -1% | 2% | -19% | 24µM* | -31%
COc1ccccc1C(=O)N/C(=C/c1ccc(Br)cc1)C(=O)N1CCCC1 | -25 | 29% | -19% | -15% | 27µM* | 50µM*
SMILES | PI5P4K alpha inh | GCN5L2 inh | HP1b binding inh | BAZ2B block | PLK1 PBD inh | JMJD2A Tudor
COc1ccc(C(=O)Nc2ccc3c(c2)N(C2CCCC2)C(=O)c2ccccc2S3)cc1OC | nt | 1% | 15% | -17% | nt | -30%
COCC(O)CNc1ccccc1 (stereo unspecified) | -5 | 7% | 37% | -27% | 24µM* | -33%[57.1 µM]
O=c1[nH]c(S)c(/C=C2\C=Nc3ccccc32)s1 | ? | -5% | ? | 11µM* | -25% | ?
O=c1cc(NCCc2ccccc2)c2ccccc2o1 | 7 | -9% | 5% | 2% | 24µM* | 50µM*
N#Cc1c(-c2ccccc2)cc(-c2ccccc2)nc1SCC(=O)Nc1ccc(Cl)cc1 | nt | 1% | 43% | 12% | nt | 7%
Cc1cccc2nc(-c3ccccn3)c(Nc3ccccc3)n12 | nt | -5% | 5% | 8.9µM* | nt | 40µM*
C[n+]1cc(-c2ccccc2)n2c1CCCCC2 | nt | -11% | 20% | 45µM* | -2% | -23%
CC(=O)NCc1ccc(S(=O)(=O)NC(C)CCc2ccccc2)cc1 (stereo unspecified) | -7 | 3% | 12% | 0% | -3% | 2%
COc1ccc(-c2cc(-c3ccc(F)cc3)nc3c2COc2ccc(F)cc2-3)cc1 | nt | -2% | 25% | -14% | nt | 0%
CC1=CC(C)(C)n2c(O)c(N=N)c3cc(C)cc1c32 | 3 | -11% | ? | 45µM* | 0% | 50µM*
C/C(CCC(C)C)=N\NC(=S)NCc1ccccc1 | -2 | -11% | -10% | ? | -6% | 56µM*
CCOc1ccc(Nc2nc(N)nc(CN(C)C3CCCCC3)n2)cc1 | 8 | 1% | 32% | 28µM* | 5% | 20µM*
CN(C)CCNC(=O)NC1CCCCC1 | 6 | -2% | 14% | -2% | -12% | -2%
Cc1nc2sc3c(c2c(=O)[nH]1)CCC3 | nt | -3% | 29% | 3% | -2% | -7%
O=c1cnnc(N/N=C/c2ccccn2)[nH]1 | -29 | 2% | 21% | 8.9µM* | 21µM* | 3.2µM*
O=C(NCc1n[nH]c(=S)n1-c1ccccc1)c1ccco1 | nt | -2% | 27% | 8% | -15% | 16µM*
CN(C)c1ccc(/C=C(\C#N)c2nc(-c3ccc(Cl)c(Cl)c3)cs2)cc1 | nt | 1% | 39% | -3% | nt | -8%
O=C(CN1C(=O)NC2(CCCC2)C1=O)OCc1cc(=O)n2cc(Br)ccc2n1 | ? | -12% | ? | ? | ? | 50µM*
CCCCNC(=O)c1sc(=S)n2c1[nH]c(=O)c1ccc(C(=O)NCCc3ccc(OC)c(OC)c3)cc12 | 5 | -7% | -23%[57 µM] | ? | ? | -26%

Screening results (PubChem)
